KB-V1 cytotox: qHTS assay for MDR1-selective chemotherapeutics: Primary screen using the drug-selected MDR subline cells KB-V1. KB-V1 MDR cells viability, CellTiter-Glo, 72 h. Potency, µM (titrated, usually from 46.1 µM), hits mostly cytotoxic. hit rate 3.4% among 400,000; note: % is set by controls: 0 for no effect and ±100 for the full control effect; nearly all actives have a fitted effect of over 60% in size
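Drug-selected KB-V1 cells, grown in DMEM lacking phenol red with 10% FBS, receive compound titrations; after three days at 37 degrees C, surviving cell ATP is quantified by CellTiter-Glo luminescence and responses normalized and curve-fitted.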
SW480 rereplic: A quantitative high throughput screen for small molecules that induce DNA re-replication in SW480 colon adenocarcinoma cells; Potency, µM (titrated, usually from 46.1 µM), inactives show at the top dose re-replication activation, hits mostly activators; SW480 DNA re-replication, Hoechst DNA content imaging, 48 h; hit rate 1.8% among 340,000; note: % of control where 0% means no effect; nearly all actives have a fitted effect of over 55% in size
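Image-based read-out: total Hoechst fluorescence of nuclei (405 nm excitation, 500-530 nm emission), with hits raising the fraction of high-intensity nuclei. SW480 colon cells incubated 48 hr with compounds at 37 C.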
MCF10A rereplic: A quantitative high throughput screen for small molecules that induce DNA re-replication in MCF 10a normal breast cells; hit rate 2.9% among 350,000; Potency, µM (top dose mostly 46.1 µM), for inactives: at the top dose activity, positive = re-replication, most hits filed as activators; MCF 10A DNA re-replication, Hoechst nuclear intensity, 48 h; note: % of control where 0% means no effect; nearly all actives have a fitted effect of over 50% in size
HT1080 IDH1KD tx: qHTS for induction of synthetic lethality in tumor cells producing 2HG: qHTS for the HT-1080-IDH1KD cell line; HT-1080 IDH1 knockdown viability, ATP luminescence, 48 h; hit rate 2% among 360,000; Potency, µM (top dose mostly 46.1 µM), for the others: top-dose activity, negative = toxicity, hits mostly cytotoxic; AID 686971, 2013;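 note: 0% = DMSO wells and -100% = cell-free medium wells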
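Cytotoxicity counter-line: IDH1KD HT-1080, 48 h, CellTiter-Glo. Curves classed by r2, magnitude and activity.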
KB-3-1 cytotox: qHTS assay for MDR1-selective chemotherapeutics: Primary screen using the parental adenocarcinoma cell KB-3-1; KB-3-1 viability, CellTiter-Glo ATP luminescence, 72 h; hit rate 1.4% among 400,000; Potency, µM (titrated, usually from 46.1 µM), usual class: cytotoxic; note: % is set by controls: 0 for no effect and ±100 for the full control effect; nearly all actives have a fitted effect of over 60% in size
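Cells are dispensed, compounds pinned in, plates held at 37 °C for 72 h, then CellTiter-Glo is added and luminescence read after 10 minutes. Cell line: parental KB-3-1 in phenol-red-free DMEM, 10% FBS.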
HT1080NT lethal: qHTS for induction of synthetic lethality in tumor cells producing 2HG: qHTS for the HT-1080-NT fibrosarcoma cell line. Potency, µM (highest dose often 46.1 µM), without a hit: at the top dose activity, negative = less viability, actives largely listed as cytotoxic. HT-1080-NT fibrosarcoma viability, CellTiter-Glo ATP luminescence, 48 h. hit rate 1.6% among 360,000;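 note: NT is the 2HG producing partner of a matched IDH1 knockdown line; 0% = DMSO-treated cells and -100% = media-only wells without cells; nearly all actives have a fitted effect of over 55% in size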
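Fibrosarcoma NT cells, 750 per well in 5% FBS RPMI, were exposed to compound for 48 hours. Viability: CellTiter-Glo luminescence.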
* = called active by the depositor; [ ] = another dose, or the depositor's remark. Hits are enriched below; roughly 8% of the tested compounds scored in any of these assays. Calls come from the whole dose curve; as a rule, active = well fitted curve in the direction sought with a large enough effect; inconclusive = small, poorly fitted or top-dose-only effect, or another doubt; inactive = no such curve, though single readings can be large; an effect the other way counts as inactive or inconclusive. Potency is the fitted concentration of half-maximal effect.

Screening Cc1[nH]nc2c1C(c1ccccn1)N(c1ccc(Br)cc1)C2=O (stereo unspecified) returned KB-V1 cytotox 18.4µM*, SW480 rereplic -7.1%, MCF10A rereplic -3.8%, HT1080 IDH1KD tx -0.1%, KB-3-1 cytotox inactive and HT1080NT lethal -1.1%.
Cc1cc(NC(c2cccnc2)c2ccc3cccnc3c2O)no1 (stereo unspecified) was read as KB-V1 cytotox inconclusive, SW480 rereplic 1.46µM*, MCF10A rereplic 10.3µM*, HT1080 IDH1KD tx inconclusive, KB-3-1 cytotox inconclusive and HT1080NT lethal inconclusive.
`Cc1ccoc1C(=O)N1CCCC(CO)(Cc2ccc(F)cc2)C1` (stereo unspecified) gave KB-V1 cytotox inconclusive, SW480 rereplic -5.3%, MCF10A rereplic -36.4%, HT1080 IDH1KD tx -2.4%, KB-3-1 cytotox inactive and HT1080NT lethal 11.0%.
Screening CC1=C/C(=N\N=C2\NC(=O)C(CC(=O)Nc3ccccc3)S2)CC(C)(C)C1 (stereo unspecified) returned KB-V1 cytotox inactive, SW480 rereplic -110.1%, MCF10A rereplic -4.1%, HT1080 IDH1KD tx -8.7%, KB-3-1 cytotox inactive and HT1080NT lethal -12.8%.
For CCSc1ccc2nnc(-c3cccs3)n2n1 the results were KB-V1 cytotox inconclusive, SW480 rereplic -2.5%, MCF10A rereplic 3.7%, HT1080 IDH1KD tx -8.9%, KB-3-1 cytotox inactive and HT1080NT lethal -22.2%.
`O=C(O)c1ccc(COc2ccccc2/C=C2\NC(=O)N(Cc3ccccc3)C2=O)cc1` gave KB-V1 cytotox inactive, SW480 rereplic inconclusive, MCF10A rereplic 6.0%, HT1080 IDH1KD tx 0.7%, KB-3-1 cytotox inactive and HT1080NT lethal 0.8%.
Screening COc1ccc(CNc2nc(NCc3ccc(OC)cc3)c3[nH]cnc3n2)cc1 returned KB-V1 cytotox inactive, SW480 rereplic 5.1%, MCF10A rereplic 11.6µM*, HT1080 IDH1KD tx inconclusive, KB-3-1 cytotox inconclusive and HT1080NT lethal inconclusive.
`O=S(=O)(NCCN1CCOCC1)c1ccc2ccccc2c1` gave KB-V1 cytotox inactive, SW480 rereplic inconclusive, MCF10A rereplic 36.9%, HT1080 IDH1KD tx -5.5%, KB-3-1 cytotox inactive and HT1080NT lethal 2.0%.
For O=S(=O)(c1ccc2nc(Cc3ccccc3)[nH]c2c1)N1CCOCC1 the results were KB-V1 cytotox inactive, SW480 rereplic inconclusive, MCF10A rereplic -3.1%, HT1080 IDH1KD tx -2.7%[9.24 µM], KB-3-1 cytotox inactive and HT1080NT lethal 0.8%.
`COc1ccc(C(=O)/C(C#N)=N/Nc2ccccc2[N+](=O)[O-])cc1` gave KB-V1 cytotox inactive, SW480 rereplic 5.8µM*, MCF10A rereplic 1.84µM*, HT1080 IDH1KD tx 2.31µM*, KB-3-1 cytotox inconclusive and HT1080NT lethal 2.59µM*.
`Cc1ccc(C(=O)OCC(=O)N2CCNC2=O)c(C)c1` gave KB-V1 cytotox inactive, SW480 rereplic -360.9%, MCF10A rereplic 2.0%, HT1080 IDH1KD tx -16.0%, KB-3-1 cytotox inactive and HT1080NT lethal -21.4%.
O=C(/C(=N/N=C/c1ccc(O)c(O)c1O)c1ccccc1)c1ccccc1 was read as KB-V1 cytotox inconclusive, SW480 rereplic inconclusive, MCF10A rereplic inconclusive, HT1080 IDH1KD tx inconclusive, KB-3-1 cytotox inconclusive and HT1080NT lethal -15.6%.
Screening Nc1nc(NCCO)nc(N2CCCCCC2)c1[N+](=O)[O-] returned KB-V1 cytotox inactive, SW480 rereplic 3.7%, MCF10A rereplic 6.2%, HT1080 IDH1KD tx -5.7%, KB-3-1 cytotox inactive and HT1080NT lethal 2.9%.
For C=CCc1cccc(/C=N/NC(=O)c2ccccc2OC)c1O the results were KB-V1 cytotox inactive, SW480 rereplic inconclusive, MCF10A rereplic 2.3%, HT1080 IDH1KD tx 16.4µM*, KB-3-1 cytotox inactive and HT1080NT lethal inconclusive.
Screening COc1cccc(/C=C/c2nc(C#N)c(N3CCCCCC3)o2)c1 returned KB-V1 cytotox inactive and KB-3-1 cytotox inactive.
For COc1ccc(-c2cc3nc(C)c(CCC(=O)NCc4ccco4)c(C)n3n2)c(OC)c1 the results were KB-V1 cytotox 4.61µM*, SW480 rereplic -2.5%, MCF10A rereplic 9.9%, HT1080 IDH1KD tx -4.0%, KB-3-1 cytotox inactive and HT1080NT lethal -1.0%.
CCCCOc1ccc(Nc2cc(Cl)ccc2C(=O)O)cn1 was read as KB-V1 cytotox inactive, SW480 rereplic 7.1%, MCF10A rereplic 16.4µM*, HT1080 IDH1KD tx -11.0%, KB-3-1 cytotox inactive and HT1080NT lethal -17.3%.
For Cc1cccc[n+]1CC(=O)/C=C1\N(C)c2ccccc2C1(C)C the results were KB-V1 cytotox inactive, SW480 rereplic -3.6%, MCF10A rereplic inconclusive, HT1080 IDH1KD tx inconclusive, KB-3-1 cytotox 4.11µM* and HT1080NT lethal -13.5%.
`COc1ccc(C2CC(O)(c3ccccc3)Oc3cc(OC)cc(OC)c32)cc1` (stereo unspecified) gave KB-V1 cytotox inactive, SW480 rereplic -3.8%, MCF10A rereplic 20.6µM*, HT1080 IDH1KD tx -1.4%, KB-3-1 cytotox inconclusive and HT1080NT lethal -5.4%.
N#CCCn1nc(Cc2cccc3ccccc23)c(C#N)c1N was read as KB-V1 cytotox inactive, SW480 rereplic 0.7%, MCF10A rereplic 3.3% and KB-3-1 cytotox inactive.
For COc1ccc(S(=O)(=O)N2c3cc(C)ccc3OCC2C(C)(C)C)cc1 (stereo unspecified) the results were KB-V1 cytotox 5.17µM*, SW480 rereplic 5.8µM*, MCF10A rereplic 2.59µM*, HT1080 IDH1KD tx 5.8µM*, KB-3-1 cytotox 5.8µM* and HT1080NT lethal 5.8µM*.
Screening CC(C)C[C@@H]1O[C@H](CCc2ccccc2)CC2=C1C(=O)OC(C)(C)O2 returned KB-V1 cytotox inactive, HT1080 IDH1KD tx 23.1µM*, KB-3-1 cytotox inconclusive and HT1080NT lethal inconclusive.
CC(=O)c1c(C)[nH]c(C(=O)OCc2nc3ccsc3c(=O)[nH]2)c1C was read as KB-V1 cytotox inactive, SW480 rereplic inconclusive, MCF10A rereplic 15.3%, HT1080 IDH1KD tx 1.2%, KB-3-1 cytotox inactive and HT1080NT lethal 8.4%.
Cc1onc(-c2ccccc2)c1C(=O)Nc1sc2c(c1C#N)CCC2 was read as KB-V1 cytotox 4.61µM*, SW480 rereplic inconclusive, MCF10A rereplic inconclusive, HT1080 IDH1KD tx inconclusive, KB-3-1 cytotox inconclusive and HT1080NT lethal 12.6µM*.
